Source: PubChem (National Center for Advancing Translational Sciences (NCATS))
Hits are enriched below; roughly 6.2% of the tested compounds scored in any of these assays.
Marburg entry inh – blocks Marburg virus binding to or entry into cells; Marburg virus pseudotyped entry inhibition, cell reporter; Potency, µM (series often up to 37.8 µM), actives largely listed as inhibitors; 1.8% of 300,000 active; AID 540276; calls by dose curve; tested in HEK293 cells
FMDV antiviral – foot and mouth disease virus antiviral activity | 1.2% of 410,000 active | Potency, µM (highest dose often 57.9 µM), actives largely listed as inhibitors | FMDV antiviral cell-based qHTS; calls by dose curve; tested in HEK293T cells; also: read-out not given here; nearly all actives have a fitted effect of over 45% in size
HCMV antiviral – human cytomegalovirus inhibition; HFF cells, HCMV-luciferase reporter, 72 h; stronger effect = lower value; activity change, negative = inhibition, % at 57.5 µM; 4.5% of 410,000 active; AID 1259415; in the data active = activity change below about -60%; inconclusive = no clear call, values can overlap the other calls; inactive = above about -39%
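Two-dose cell screen: HFF monolayers treated with compounds and infected with luciferase-expressing HCMV at 1 PFU/cell, 72 h at 37C, then lysed for luciferase measurement.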
LASV entry inh – Lassa virus entry inhibition; Lassa virus pseudotype entry inhibition, cell reporter; 1.2% of 300,000 active; Potency, µM (titrated, usually from 37.9 µM), usual class: inhibitors; calls by dose curve; tested in HEK293 cells; also: nearly all actives have a fitted effect of over 50% in size
Hits are given with their value; – = inactive; ? = inconclusive; · = no result shown.

SMILES	Marburg entry inh	FMDV antiviral	HCMV antiviral	LASV entry inh
COc1ccccc1CNc1nc(-c2ccc3c(c2)OCO3)nc2ccccc12	·	–	·	·
COc1cc([C@H](O)C(=O)O)ccc1O	–	·	·	·
Cn1cnc([N+](=O)[O-])c1S(=O)(=O)Oc1cccc2ccccc12	?	22.4µM	–	?
CCc1ccccc1NC(=O)CSc1nnc(CC)c(CC)n1	·	–	?	–
CCOCCN1CCN(c2c(C)c(C)nc3cc(-c4cc(OC)cc(OC)c4)nn23)CC1	–	–	-83.9	–
CCCNS(=O)(=O)c1ccc(CCC(=O)N2CCN(c3ccc(F)cc3)CC2)cc1	–	?	-65.4	–
Nc1ncnc(Sc2ccc(Cl)cc2)c1[N+](=O)[O-]	?	?	–	?
CCc1ccccc1N1C(=O)N(CC(=O)c2ccc(Cl)cc2)c2ccccc2S1(=O)=O	·	–	–	?
O=C(c1ccco1)N1CCN(c2nc3ccccc3c(=O)n2-c2ccccc2)CC1	–	7.1µM	–	?
C=C(C)CNC(=S)NNC(=O)CCn1c2ccc(Cl)cc2c2cc(Cl)ccc21	–	–	-82	?
O=C(Nc1ccc(Br)cc1)c1cc(-c2ccc3c(c2)OCO3)on1	–	–	-60	–
O=C(N/N=C/c1cc(Cl)cc([N+](=O)[O-])c1O)NC12CC3CC(CC(C3)C1)C2	?	22.4µM	–	–
Cc1ccc(SCc2nc(N)nc(Nc3ccccc3C)n2)cc1C	·	–	-100.6	·
COc1ccc(Cc2nc3ccc(C(=O)N4CCN(C)C(C)C4)cc3o2)cc1OC (stereo unspecified)	?	?	-63.9	?
Cc1cc(N2CCN(C(=O)c3ccco3)CC2)c2ccccc2n1	·	–	–	·
COc1ccccc1Nc1nc(-c2ccc(F)cc2)c2c(n1)-c1ccccc1OC2	?	–	–	–
CN(C)CCCN(C(=O)c1ccc(S(=O)(=O)N2CCCC2)cc1)c1nc2ccc(Br)cc2s1	10µM	–	–	?
Cc1nc(-c2cccc(S(=O)(=O)N3CCC(C(=O)NCc4ccccc4Cl)CC3)c2)no1	·	–	–	–
O=C(Cn1ccc2cc(S(=O)(=O)N3CCCCCC3)ccc21)NCc1ccccc1Cl	·	–	–	–
Cc1cc2c(cc1C)CSC(c1ccc3ccccc3c1O)SC2	3.66µM	–	–	?
CC(=O)c1ccc(NC(=S)Nc2ccc3cn[nH]c3c2)cc1	–	–	-68	–
CN(Cc1ccc(F)cc1)C(=O)c1cccc(S(=O)(=O)N2CCN(Cc3ccccc3)CC2)c1	?	?	–	?
COc1ccc(-c2[nH]nc3nc(N4CCN(C(=O)c5ccoc5)CC4)cc(C(F)(F)F)c23)cc1	·	?	-77	·
Nc1nccc(-c2c(-c3ccc(F)cc3)nn3cc(C(F)(F)F)ccc23)n1	·	·	·	–
Cc1ccc(-c2noc(CSc3nnc(Cc4ccccc4)n3-c3cccc(C)c3)n2)cc1	?	?	–	?
SMILES	Marburg entry inh	FMDV antiviral	HCMV antiviral	LASV entry inh
O=C(Nc1ccccc1)c1cnc(N2CCN(Cc3cccc(C(F)(F)F)c3)C2=O)o1	·	·	–	·
COc1ccc(-c2cc3nc(C)c(CCC(=O)N4CCN(c5ccccc5F)CC4)c(C)n3n2)c(OC)c1	–	?	–	–
Cc1cnc(CNc2ncncc2-c2cccnc2)cn1	·	–	·	·
CCOC(=O)N1CCN(C(=O)c2ccccc2NC(=O)COc2ccccc2)CC1	–	?	-60	–
CN(C)S(=O)(=O)c1cc(NC(=O)CSc2ncc(C(F)(F)F)cc2Cl)ccc1Cl	?	28µM	?	?
O=C(Nc1ccc(F)cc1F)c1cncc(Br)c1	?	–	?	–
CCCCn1nnnc1C(Nc1ccccc1C(C)=O)C1CC1 (stereo unspecified)	·	·	–	·
Cc1ccccc1OCCCCn1c(CO)nc2ccccc21	?	?	-94	?
CCCC(=O)N1CCN(c2nc3ccc(Br)cc3s2)CC1	·	–	-68.1	·
CCOc1ccc(NS(=O)(=O)c2ccc3[nH]cc(C(=O)N4CCCC4)c(=O)c3c2)cc1	–	–	–	–
COc1ccc(/C=C/c2ccc(=O)n(Cc3ccccc3)n2)cc1	–	–	–	5µM
CCc1ccc(-n2nc(C)c3c(C)cc(=O)n(Cc4nc(-c5ccccc5)oc4C)c32)cc1	·	–	–	–
COc1ccc(/C=C/c2nc(C#N)c(N3CCC(C)CC3)o2)cc1OC	–	–	–	–
Nc1nnc(/C=C/c2ccccc2Cl)s1	7.08µM	–	–	?
COCCNC(=O)C1(C)CCCN(CCSc2ccccc2)C1 (stereo unspecified)	·	–	–	·
CCC[C@H]1[C@@H](NC(=O)Nc2ccc(Cl)cc2)CC[C@@]23CCCN2C(=O)CCC[C@@H]13	·	·	–	·
